# Laboratory results reported in publication PMC5540273 (PLoS ONE, 2017).
# Assays:
# Conditions in all cases: concentration: 1 μM, replicates: in singlicate; n = 1
# EPHA7 = test system: EPHA7
# EPHA8 = test system: EPHA8
# EPHB1 = test system: EPHB1
# EPHB2 = test system: EPHB2
# EPHB3 = test system: EPHB3
# EPHB4 = test system: EPHB4
# EPHB6 = test system: EPHB6
# ERBB2 = test system: ERBB2
# ERBB3 = test system: ERBB3
# ERBB4 = test system: ERBB4
# 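Note: KINOMEscan kinase panel screen.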
SMILES,%Inh (EPHA7),%Inh (EPHA8),%Inh (EPHB1),%Inh (EPHB2),%Inh (EPHB3),%Inh (EPHB4),%Inh (EPHB6),%Inh (ERBB2),%Inh (ERBB3),%Inh (ERBB4)
COc1cccc(CC(=O)N2CCc3cc(-c4cn(C)c5ncnc(N)c45)ccc32)c1 [GSK2608899],10%,11%,24%,14%,7%,0%,64%,0%,0%,0%
Cc1ccc(O)cc1Nc1ccnc2ccc(C(C)(C)C)cc12 [GW856805],0%,98.2%,97.4%,92.5%,100%,97.1%,24%,32%,15%,24%
Fc1cc(Cl)ccc1Nc1ccnc2cc(-c3ccc(CN4CCSCC4)o3)ccc12 [GW560106],0%,72%,43%,19%,0%,50%,91.2%,44%,77%,39%
O=C1NC(=O)C(c2ccccc2Cl)=C1Nc1cccc(Cl)c1 [SB-342409],15%,19%,8%,12%,13%,15%,0%,0%,0%,9%
Cc1ccc(NC(=O)c2ccc(Cl)c(Cl)c2)cc1-c1ccc(C(=O)Nc2ccncc2)cc1 [GSK1398460],9%,35%,17%,17%,25%,19%,16%,2%,0%,4%
Cl.O=C(Nc1ccc(Oc2ccc3[nH]c(NC(=O)c4ccco4)nc3c2)cc1)Nc1cc(C(F)(F)F)ccc1F [GW683134],86%,99.5%,70%,72%,24%,60%,93.7%,9%,0%,29%
CN(c1ccc2c(c1)nc(NCc1ccccc1)n2C)c1ccnc(Nc2ccc(CS(C)(=O)=O)cc2)n1.Cl [GW811603],20%,47%,0%,0%,0%,2%,87%,35%,28%,17%
CCn1c(-c2nonc2N)nc2c(-c3ccccc3)ncc(OCCCN)c21.O=C(O)C(F)(F)F.O=C(O)C(F)(F)F [GSK260205],6%,10%,0%,0%,0%,7%,0%,89%,0%,41%
Cn1cc(-c2cnc(N)c3c(-c4ccc5c(c4)CCN5C(=O)Cc4ccccc4)csc23)cn1 [GSK2593074],6%,8%,6%,2%,4%,9%,98.3%,0%,4%,0%
